Source: PubChem BioAssay AID2315 (National Center for Advancing Translational Sciences (NCATS), 2010)
Out of some 290,000 compounds screened, about 27,000 (9.3%) were called active. Rule as the data show it: active = inhibition mostly above about 28% (no sharp cut-off); inactive = mostly below about 43%. This excerpt belongs to a sample that is enriched for actives.

Experiment: A qHTS for Small Molecule Inhibitors of Shiga Toxin; also: 0% is about no effect
Details: Vero cells, Shiga toxin protein synthesis inhibition reporter; at 38.7 µM, stronger effect = higher value

SMILES	inhibition
COc1ccc(C2CC(c3cccs3)=NN2C(=O)CSc2nnc(N)s2)cc1OC (centres undefined)	-6.81% (inactive)
CC(C)(C)NCc1cc(Br)ccc1OC1CCCC1	-3.59% (inactive)
O=C(CN(C(=O)c1csnn1)c1ccc(Br)cc1)NC1CCCC1	-6.01% (inactive)
O=C(CS(=O)(=O)c1ccccc1)Nc1ccc(S(=O)(=O)Nc2ccccn2)cc1	-7.44% (inactive)
N/C(=N\OC(=O)Nc1ccc(Cl)c(Cl)c1)c1ncc(C(F)(F)F)cc1Cl	-18.1% (inactive)
CC(NC(=O)C1CCCN(S(=O)(=O)c2ccc(-n3cnnn3)cc2)C1)c1ccc(F)cc1 (centres undefined)	-5.87% (inactive)
COc1ccccc1NC(=O)CCC(=O)N1CC(C)Oc2ccc(C)cc21 (centres undefined)	-1.25% (inactive)
Cc1ccc(-c2noc(C3CCCN(C(=O)c4cccc(Cl)c4)C3)n2)o1 (centres undefined)	69.1% (active)
CS(=O)(=O)N(CC(=O)Nc1ccc(F)cc1)C1CCCCC1	18.9% (inactive)
CCc1ccc(NC(=O)Cn2nnc(C(=O)NCc3ccc4c(c3)OCO4)c2N)cc1	0.685% (inactive)
Cc1c(C(=O)N2CCOCC2)[nH]c2ccc(OCc3ccccc3)cc12	5.47% (inactive)
CS(=O)(=O)Nc1ccc(C2=NN(S(C)(=O)=O)C(c3cccs3)C2)cc1 (centres undefined)	63.1% (active)
Cc1cccc(OCC(O)CN2CCN(S(=O)(=O)c3ccc(C)cc3C)CC2)c1 (centres undefined)	-2.77% (inactive)
C[C@H](NC(=O)NCCc1ccccc1)C(=O)O	8.98% (inactive)
COc1ccc(C2NC(=O)N(C)C(C)=C2[N+](=O)[O-])cc1 (centres undefined)	-11.1% (inactive)
CCN1CCN(C(=O)Cn2nc(C)n3c(cc4c(OC)cccc43)c2=O)CC1	-14.6% (inactive)
CCS(=O)(=O)Nc1ccc(C(=O)NCCSc2ccccc2)cc1	79.2% (active)
O=C1c2ccccc2C(=O)N1CCCc1nc(-c2ccccc2)no1	8.99% (inactive)
CC(C)Cc1cc(C(=O)NCCc2ccccc2)no1	87.5% (active)
Cc1c(C)c2ccc(OCC(=O)N3CCN(c4cccc(Cl)c4)CC3)cc2oc1=O	-20.7% (inactive)
Cn1c(=NC(=O)C2CC2)sc2cc(F)cc(F)c21	-1.62% (inactive)
O=C(NC(=S)Nc1ccccc1N1CCCCC1)c1ccc(F)cc1	-27.2% (inactive)
CCCCn1c(=O)c(C(C)=O)c(O)c2ccccc21	-12.1% (inactive)
Cc1cc(/C=C2/SC(=O)N(CC(=O)N3CCCC3)C2=O)c(C)n1C	-6.33% (inactive)
CC(=O)Nc1ccc(S(=O)(=O)Oc2ccc(Br)cc2C(=S)N2CCOCC2)cc1	-12.5% (inactive)

SMILES	inhibition
CC1CCCCN1C(=O)CCS(=O)(=O)Cc1ccccc1 (centres undefined)	24.6% (inactive)
Cc1nc2nc(SCC(=O)Nc3cccc(F)c3)[nH]c2cc1Br	6.55% (inactive)
COC(=O)C1(CCSC)NC(c2ccc(OC)cc2OC)C2C(=O)N(c3cccc(C(C)=O)c3)C(=O)C21 (centres undefined)	-5.19% (inactive)
CC(c1ccccn1)N(C)C(=O)c1ccc2nc(Cc3cccc(Cl)c3)oc2c1 (centres undefined)	73.2% (active)
O=C1CN(Cc2ccccc2)S(=O)(=O)c2ccccc21	-2.75% (inactive)
Cc1cccc(C)c1OCCN1CCOCC1	1.56% (inactive)
O=C(NC1CCCC1)C(=O)c1c[nH]c2ccccc12	60.6% (active)
Cc1cc(-c2ccc(S(=O)(=O)N3CCN(c4cccc(C(F)(F)F)c4)CC3)s2)on1	-3.9% (inactive)
CCCNC(=O)CCn1nc(-c2ccccc2)c2ccccc2c1=O	-10.6% (inactive)
Cc1ccc(NC(=O)c2cc3ccccc3o2)cc1	118% (active)
Cc1ccc(C(C)C)c(OCCSc2nc3ccccc3n2CC(=O)O)c1	-6.58% (inactive)
COc1ccc(CCCc2nnc(SCc3nc4ccccc4c(=O)[nH]3)n2C)cc1	-10.2% (inactive)
O=C(C[n+]1cc(Br)cc2ccccc21)c1ccc(F)cc1	-6.12% (inactive)
O=C(Nc1ccncc1)c1ccc(Cl)c([N+](=O)[O-])c1	-0.478% (inactive)
CN(Cc1ccccc1)C(=O)c1cccc(C(=O)N(C)Cc2ccccc2)c1	-2.11% (inactive)
Cc1cccc(-n2c(O)c(/C=N/N3CCOCC3)c(=O)[nH]c2=S)c1	-12.5% (inactive)
Cc1ccc(-c2nc(C)sc2CC(=O)O)cc1	-13.7% (inactive)
Cc1ccccc1CSCC(=O)NC(=O)NC(C)(C)C	11% (inactive)
Cc1cc(C)cc(N(CCC#N)C(=O)CN2C(=O)NC3(CCCC3)C2=O)c1	23% (inactive)
CCOc1ccccc1C1CC(c2cccc(NS(C)(=O)=O)c2)=NN1C(=O)c1ccccc1 (centres undefined)	3.98% (inactive)
O=C(Nc1nnc(C2=COCCO2)o1)c1ccc([N+](=O)[O-])s1	-3.51% (inactive)
CCCCCc1ccc(-c2cn(Cc3ccc4ccccc4c3)nn2)cc1	-7.01% (inactive)
Cc1cc(C(F)F)nn1CC(=O)NC1CCCCCC1	-2.84% (inactive)
O=S(=O)(Nc1ccccc1Br)c1cccs1	6.38% (inactive)
CC(C)(C)NC(=O)c1cc(NC(=O)c2ccco2)cc(NC(=O)c2ccco2)c1	24.3% (inactive)

SMILES	inhibition
COc1ccc(NC(=O)CCCC2CCCCC2)c(OC)c1	72.3% (active)
O=C(CSc1nnc2ccc(-c3ccncc3)nn12)N1CCCCC1	-15.9% (inactive)
CCCCC(CCC(=O)Nc1ccc(C(=O)OCC)cc1)C(=O)O (centres undefined)	-3.77% (inactive)
CCOC(=O)C1CCN(C(=O)C2CCCN(S(=O)(=O)c3ccc(OC)c(Cl)c3)C2)CC1 (centres undefined)	-2.72% (inactive)
Cc1cc2nc(C)n(CCCNC(=O)Nc3ccccc3)c2cc1C	9% (inactive)
O=C(Nc1ccc(Oc2ccccc2)cc1)c1ccco1	169% (active)
COCC1CCN(C(=O)C2CCC(=O)N(Cc3cccc(C(F)(F)F)c3)C2)CC1 (centres undefined)	38.4% (active)
CCS(=O)(=O)n1nc(-c2ccccc2)nc1SCc1ccccc1	115% (active)
CCCC(=O)Nc1ccc(Cl)c(NC(=O)c2ccc(Br)o2)c1	-13.8% (inactive)
Cc1ccc(OCC(=O)Nc2ccc(-c3nnc(-c4ccco4)o3)cc2)cc1	22.1% (active)
CCOC(=O)/C(C#N)=C/c1ccc(N2CCN(Cc3ccccc3)CC2)cc1	32.9% (inactive)
Cc1noc(C)c1COc1ccc2ccc(=O)oc2c1	-4.36% (inactive)
CCCc1cc(=O)oc2c(C)c(OCC(=O)N3CCC(C(=O)O)CC3)ccc12	-4.56% (inactive)
O=C(CCc1ccccc1)NNc1ccc(F)cc1	-4.35% (inactive)
CC(C)=NN1C(=O)c2ccccc2NC1(C)C	91.4% (active)
Cc1cccc(NC(=O)Nc2ccc(OCc3ccccc3)cc2)n1	-8.92% (inactive)
COc1ccc(N2CCN(C(=O)c3cn(C)c4ccc(S(=O)(=O)N5CCOCC5)cc4c3=O)CC2)cc1	-3.12% (inactive)
Cc1cc(=O)oc2c3c(cc(OCC(=O)N[C@H](C(=O)O)c4ccccc4)c12)OC(C)(C)CC3	9.9% (inactive)
Cc1cc(N=Nc2ccc3ccccc3c2)ccc1O	107% (active)
COc1ccc(Cl)cc1C(=O)NNC(=S)NC1CCCC1	-7.04% (inactive)
Cc1ccc(-c2nc3ccccc3[nH]2)cc1N	106% (active)
CCOc1ccc(CNC(=O)CCC(=O)N2CCSc3ccccc32)cc1	5.1% (inactive)
O=C(CCCN1CCc2[nH]c3ccc(F)cc3c2C1)c1ccc(F)cc1	-5.56% (inactive)
COc1ccc(-c2noc(-c3ccc(C)cc3)n2)cc1	79% (active)
COc1ccccc1NC(=O)CCC(=O)OC(C)C(=O)c1ccccc1 (centres undefined)	-0.996% (inactive)

SMILES	inhibition
COc1ccc(C(=O)NC2=NCCS2)c(OC)c1	42% (active)
Cc1cc(-c2n[nH]c(=S)n2-c2ccc(C)c(C)c2)no1	6.5% (inactive)
O=C(C(=O)N1CCc2ccccc2C1)N1CCc2ccccc2C1	8.23% (inactive)
COc1ccc(S(=O)(=O)N(C)CC(=O)Nc2ccc3c(c2)OCCO3)cc1OC	24.6% (inactive)
C/C(=N\NC(=S)NC1CCCCC1)c1ccc(C)o1	52.7% (active)
COc1cc(N2C(=O)CSC2=S)cc(OC)c1OC	-9% (inactive)
Cc1nn(-c2ccccc2)c(C)c1C(=O)OCC(=O)NC(=O)NC1CCCCC1	-5.78% (inactive)
CCOC(=O)C1(Cc2cccc(OC)c2)CCCN(S(=O)(=O)c2cccnc2)C1 (centres undefined)	-9.17% (inactive)
C=C1CCN(Cc2ccc(OC)cc2)S(=O)(=O)c2ccccc21	-5.84% (inactive)
Cc1ccc(-c2nnc(Nc3ccc(C(=O)N(C)C)cc3)c3ccccc23)cc1S(N)(=O)=O	1.45% (inactive)
O=C(NC1=NCCS1)[C@H](Cc1ccccc1)N1C(=O)c2ccccc2C1=O	-5.83% (inactive)
Cc1cccc(N2C(=O)SC(N(CC(=O)O)c3cccc(C)c3)C2=O)c1 (centres undefined)	49.7% (inactive)
N#Cc1cccc(CN2CCC(=O)N([C@H](CO)c3ccccc3)CC2)c1	-4.45% (inactive)
CC(C)(C)NC(=O)NCc1ccco1	12.4% (inactive)
CC(=O)N/C(=N/c1nc(C)cc(C)n1)Nc1ccc(F)cc1F	-13.6% (inactive)
Cc1ccc(C(=O)OCc2nc(N)nc(Nc3ccccc3C)n2)cc1	-11.7% (inactive)
O=S(=O)(NCC1CC1)c1ccc(F)c(Cl)c1	1.18% (inactive)
Cc1ccc(S(=O)(=O)N2CCN(C(=O)CSc3cc(C)ccc3C)CC2)c(C)c1	-13% (inactive)
Cc1noc(C)c1C(=O)N1CCOCC1	-7.37% (inactive)
CCc1ccc(NC(=O)CN2C(=O)COc3ccc(S(=O)(=O)N4CCCC4)cc32)cc1	-5.17% (inactive)
CN(C(=O)C1CCN(c2ncnc3c2nc2n3CCCCC2)CC1)C1CCCCC1	-2.24% (inactive)
Cn1c(N2CCOCC2)c(C=O)c2ccccc21	-1.16% (inactive)
O=S(=O)(c1cccc(Cn2nnc(-c3ccc(F)cc3)n2)c1)N1CCOCC1	-6.53% (inactive)
COc1cccc(NC(=S)NCc2ccccn2)c1	60.7% (active)
